# Rab9 promoter act: Rab9 promoter activation | AID 485297 | hit rate 2.8% among 320,000 | Potency, µM (doses to about 9.22 µM), for inactives: at the highest dose activation, negative = inhibition, actives largely listed as activators | Huh7 Rab9 promoter-luciferase reporter, luminescence, 24 h; note: % of control where 0% means no effect; nearly all actives have a fitted effect of over 60% in size
#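 Stable Rab9-luc Huh7, 1500 cells/well, 2 h settle; cmpd in DMSO, 24 h, 37 °C/5% CO2; luciferase reagent 10 min RT; luminescence.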
# SMN2 splice up: enhancers of SMN2 splice variant expression. HEK293 SMN2-luciferase splicing reporter, luminescence, 30-36 h. Potency, µM (series often up to 46.1 µM), for inactives: at the highest dose activity change, positive = activation, actives largely listed as activators. hit rate 2.8% among 210,000; note: % of control where 0% means no effect; nearly all actives have a fitted effect of over 55% in size
#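 HEK293 cells carry an SMN2 […]–luciferase reporter in which exon 7 inclusion puts luciferase in frame. Cells were plated 10-12 h before compound addition, then incubated 30-36 h at 37C. ONE-Glo luminescence was read; sodium butyrate at 4.5 mM final served as control.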
# ELG1 genotoxic: inducers of genotoxicity in HEK293T ELG1-luciferase cells. HEK293T ELG1-luciferase reporter, luminescence, 16 h. Potency, µM (top dose mostly 46 µM), for the others: top-dose activity change, positive = activation, usual class: activators. hit rate 1.3% among 330,000. AID 504466; note: % of control where 0% means no effect; nearly all actives have a fitted effect of over 60% in size
#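 Quantitative HTS format in 1536-well plates. HEK293T ELG1-luciferase reporter cells receive test compound and are incubated 16 hr at 37 °C, 5% CO2; ONE-Glo added, 30 min room temperature, then luminescence read.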
# uPA surface inh: cell surface uPA generation inhibition | cell surface uPA generation assay, qHTS | Potency, µM (doses to about 38.3 µM), without a hit: top-dose activity change, negative = inhibition, most hits filed as inhibitors | hit rate 0.31% among 330,000; active = well fitted inhibition curve with a large enough effect; inconclusive = small, poorly fitted or top-dose-only effect; inactive = no such curve, though single readings can be large or run the other way; tested in mouse RAW 264.7 cells; note: % is set by controls: 0 for no effect and ±100 for the full control effect; nearly all actives have a fitted effect of over 55% in size
# NPC1 prom act: activators of NPC1 promoter; Huh7 NPC1 promoter luciferase reporter, 24 h; Potency, µM (titrated, usually from 9.22 µM), for inactives: at the top dose activation, usual class: activators; hit rate 2.4% among 320,000; AID 485313; note: % of control where 0% means no effect; nearly all actives have a fitted effect of over 60% in size
#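 Huh7 cells stably carrying NPC1 promoter–luciferase, plated in Opti-MEM with 10% FBS for 2 h, were exposed to compound in DMSO for 24 h at 37 °C; luciferase reagent was added for 10 min and luminescence read.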
# FLuc counter: inhibits or activates purified firefly luciferase, miR-21 counter-screen; P08659; purified FLuc, Km substrates, luminescence inhibition; Potency, µM (doses to about 57.5 µM), without a hit: at the highest dose activity change, negative = inhibition, actives largely listed as inhibitors; hit rate 6.9% among 360,000; AID 588342;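 note: plate controls were vehicle for no effect and reference inhibitor for full effect; nearly all actives have a fitted effect of over 55% in size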
# Target sequence (P08659 whole entry, looked up): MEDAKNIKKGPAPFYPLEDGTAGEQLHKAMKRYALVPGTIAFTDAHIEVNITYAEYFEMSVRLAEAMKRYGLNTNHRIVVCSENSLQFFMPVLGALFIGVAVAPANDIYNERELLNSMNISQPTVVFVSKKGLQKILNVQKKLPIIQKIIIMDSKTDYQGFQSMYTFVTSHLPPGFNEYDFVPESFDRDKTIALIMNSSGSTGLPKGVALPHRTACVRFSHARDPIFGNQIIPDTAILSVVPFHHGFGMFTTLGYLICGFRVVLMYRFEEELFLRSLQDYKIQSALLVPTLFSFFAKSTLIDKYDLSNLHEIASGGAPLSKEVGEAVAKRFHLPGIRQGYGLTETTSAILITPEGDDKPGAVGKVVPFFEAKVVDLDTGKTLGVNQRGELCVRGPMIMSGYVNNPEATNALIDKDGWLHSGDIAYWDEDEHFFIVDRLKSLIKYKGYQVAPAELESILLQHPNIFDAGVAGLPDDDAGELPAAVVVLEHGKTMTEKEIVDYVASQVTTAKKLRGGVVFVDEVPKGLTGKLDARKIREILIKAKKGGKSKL
#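 Biochemical qHTS of compounds, final roughly 60 µM downward over six points, against 10 nM purified firefly luciferase using Km concentrations of substrates (10 uM D-luciferin, 10 uM ATP) in Tris acetate pH 7.5 buffer; luminescence output.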
# * marks the source's active call; other numbers are inactive results; ? = inconclusive; nt = no result given. Most compounds without a hit are left out; they make up all but 7.3% or so of the library. Unless noted, calls come from the whole dose curve; as a rule, active = well fitted curve in the direction sought with a large enough effect; inconclusive = small, poorly fitted or top-dose-only effect, or another doubt; inactive = no such curve, though single readings can be large; an effect the other way counts as inactive or inconclusive. Potency is the fitted concentration of half-maximal effect.
SMILES,Rab9 promoter act,SMN2 splice up,ELG1 genotoxic,uPA surface inh,NPC1 prom act,FLuc counter
COc1ccc(N(CC(=O)N2CCC(Cc3ccccc3)CC2)S(C)(=O)=O)cc1,-1.8%,nt,-5.0%,-2.6%,-2.8%,-1.5%
COC(=O)c1c(O)c2c([nH]c1=O)CCCC2,-3.2%,-11.1%,-0.2%,1.3%,-4.4%,3.7%
CCCC(=O)c1ccc(N2CCC(C)CC2)c(F)c1,25.2%,?,?,-0.6%,2.3%,9.53µM*
N#C/C(C(=O)Oc1ccccc1)=C1\C=CC=CN1,2.82µM*,25.2%,?,-3.0%,3.55µM*,19µM*
COC(=O)Cc1c(C)nc2nc(-c3ccc(Cl)cc3)[nH]n2c1=O,26.0%,3.6%,?,-7.3%,16.6%,10.7µM*
COc1cccc(C(=O)Nc2cc(C(=O)NCCc3ccccc3)ccc2Cl)c1,13.4%,11.2µM*,?,0.4%,9.2%,-17.7%
N/C(=N\OC(=O)c1ccccc1Cl)c1ccncc1,4.1%,nt,-14.6%,-5.3%,25.6%,?
CCn1c(C(=O)NCc2ccccc2Br)cc2oc3ccccc3c21,nt,4.47µM*,nt,nt,nt,-10.0%
CCN(CC)CCOC(=O)c1ccc(NC(=O)c2cc3c(s2)-c2ccccc2OC3)cc1,nt,-1.3%,nt,nt,nt,-11.0%
O=C(OCc1ccccc1)c1cccc(-c2nnc(-c3ccccc3)o2)c1,?,?,?,nt,1.58µM*,-18.7%
CCOC(=O)N1CCN(c2ccc(C(=O)CC)cc2F)CC1,-4.3%,-11.2%,7.3%,5.4%,0.2%,-1.0%
Cc1oc(-c2ccc(C(=O)NC(C)c3ccccc3)cc2)nc1CS(=O)(=O)c1ccccc1 (centres undefined),nt,nt,nt,nt,nt,6.1%
COc1ccccc1CCNC(=O)C(=O)NCC(c1ccco1)S(=O)(=O)c1ccc(C)cc1 (centres undefined),nt,nt,nt,nt,nt,-8.3%
Nc1nc2ccccc2n1/N=C/c1ccc2c(c1)OCO2,3.98µM*,nt,?,2.5%,2µM*,10.7µM*
O=C(NCc1nc2ccccc2n1Cc1ccccc1Cl)c1ccccc1,nt,4.6%,nt,nt,nt,-2.6%
Nc1nc(=S)c2[nH]cnc2[nH]1,-6.2%,-43.0%,-15.4%,0.159µM*,-6.8%,-0.2%
COc1ccc2c(c1)CC(C(=O)NCCCN1CCN(c3cccc(Cl)c3)CC1)CO2 (centres undefined),nt,nt,nt,nt,nt,-4.9%
Cc1ccc(-c2nnc(Nc3ccc4c(c3)OCO4)c3ccccc23)cc1S(=O)(=O)NC(C)C,-0.5%,0.8%,-6.0%,-13.7%,0.8%,5.36µM*
COc1ccc(C(=O)CN2C(=O)c3ccccc3C2=O)cc1,26.8%,nt,10.5%,2.2%,?,16.9µM*
CCSc1nnc(NC(=O)c2ccc(C)o2)s1,?,15.8µM*,18.4µM*,-0.9%,?,16.9µM*
O=C(CSCc1ccc(Cl)cc1)Nc1ccc2c(c1)OCO2,-5.0%,2.0%,-0.2%,-3.7%,0.7%,?
CC(=O)c1ccc(NC(=O)CCc2c(C)nn(-c3ccc(N4CCCCC4)nn3)c2C)cc1,nt,nt,nt,nt,nt,8.49µM*
COc1ccccc1N1CCN(c2ncnc3c2oc2ccccc23)CC1,-20.2%,nt,?,-17.7%,-24.4%,26.9µM*
COc1cc(/C=C2\SC(c3ccccc3)=NC2=O)cc(Cl)c1O,-17.3%,-10.7%,0.1%,3.0%,-6.7%,10.7µM*
Cc1cccc(OCCCn2c(=O)sc3ccccc32)c1,3.16µM*,-5.3%,?,4.0%,5.7%,21.3µM*
SMILES,Rab9 promoter act,SMN2 splice up,ELG1 genotoxic,uPA surface inh,NPC1 prom act,FLuc counter
COc1cccc(C(=O)NCC2CCCO2)c1 (centres undefined),-3.9%,19.5%,11.0%,nt,5.2%,-3.7%
CN(C)S(=O)(=O)c1ccc(NC(=O)c2ccccn2)cc1,1.58µM*,11.2µM*,?,-8.5%,2.51µM*,13.5µM*
O=c1cc(CO)oc2ccccc12,nt,nt,1.8%,-10.1%,nt,nt
COc1ccc(CCNC(=O)c2cnn(-c3cccc(C)c3)c2C2CCN(C(=O)OC(C)(C)C)CC2)cc1OC,nt,nt,nt,nt,nt,-7.7%
CCn1cc(C(=O)NCc2ccccc2OC)c(=O)c2cc(S(=O)(=O)N3CCCCC3)ccc21,nt,0.5%,nt,nt,nt,-6.5%
CCOc1ccc(C(=O)/C=C/c2cc(OC)c(OC)c(OC)c2)cc1,-15.5%,-57.0%,-8.8%,-5.2%,-7.2%,?
C/C(=N/NC(=O)c1ccc(C)s1)c1ccncc1,?,nt,?,-11.3%,?,?
CCCn1nc(NC(=O)c2cccs2)c2cc3ccccc3nc21,-16.1%,-22.2%,-11.1%,-5.6%,-6.0%,?
Cc1ccc(Cc2cn3cc(-c4ccc(F)cc4)nc3s2)cc1,nt,?,nt,nt,nt,0.757µM*
COc1ccc(NC(=O)c2ccc3ccccc3c2)cc1,0.708µM*,nt,2.31µM*,-26.9%,0.708µM*,0.849µM*
C/C(CC(=O)N1CCN(C=O)CC1)=N\NC(=O)c1cc2ccccc2cc1O,-5.1%,15.7%,0.2%,-0.9%,-3.1%,21.3µM*
CCOc1ccccc1/C=N/NC(=O)c1c(C)nc2ccc(Br)cn12,6.3%,nt,-4.8%,-15.6%,2.5%,-0.2%
CCc1nn(CC(=O)N2CCCCC2)c(=O)c2cc3sc(C)cc3n12,nt,-17.1%,nt,nt,nt,-2.8%
Cc1ccccc1-c1noc(-c2cc(C(C)C)[nH]n2)n1,nt,nt,nt,nt,nt,10.7µM*
CC(C)Cc1nnc(NC(=O)CSc2nc(-c3ccccc3)cc(=O)[nH]2)s1,3.7%,nt,-2.7%,1.3%,0.3%,12µM*
O=C(OCCOc1ccccc1)c1n[nH]c2ccccc12,2.24µM*,nt,?,1.4%,3.55µM*,6.01µM*
CCn1cc(Cl)c(C(=O)Nc2ccc3c(c2)OCCO3)n1,1.58µM*,11.2µM*,?,-7.2%,3.16µM*,6.01µM*
Cc1ccc(C(=O)COC(=O)c2ccccc2N2C(=O)C3C4CCC(C4)C3C2=O)cc1C (centres undefined),12.3%,-10.3%,-0.9%,nt,-3.2%,12µM*
N[C@H](C(=O)O)c1ccc(C(=O)O)cc1,nt,-10.8%,nt,nt,nt,nt
O=C(NC(=S)Nc1cccc2cccnc12)c1ccccc1,?,-0.3%,6.4%,0.3%,?,7.57µM*
COc1ccc(NC(=O)c2cc(-c3cccc(OC)c3)on2)cc1,-5.9%,-37.7%,6.2%,-4.8%,-3.2%,-6.2%
CN(C)c1ccc(CNS(=O)(=O)c2ccc(-c3cc(C(F)(F)F)on3)s2)cc1,nt,nt,nt,nt,nt,-1.8%
S=C(NC1CCCCC1)N1CCc2[nH]c3ccccc3c2C1,-9.6%,nt,9.9%,2.4%,-3.6%,23.9µM*
COc1ccc(NC(=O)COC(=O)CCNS(=O)(=O)c2ccc(Cl)cc2)cc1,0.3%,nt,-0.7%,16.1%,-2.8%,0.5%
C=C(Nc1ccc(OC)cc1)C(=O)OC,nt,6.6%,nt,nt,nt,nt
O=C(COc1ccc(Br)cc1Cl)NC1CCCCC1,1.41µM*,?,?,1.7%,2.82µM*,3.01µM*
